Shown are actives, neighbours in structure and some others; about 2% of the full set was active somewhere.
PERK inh = block of dimerizer-induced PERK translation repression, primary screen, PERK inhibitor project, CHO PERK-DD cells, SEAP luminescence, HTS. Eukaryotic translation initiation factor 2-alpha kinase 3 (Homo sapiens), Q9NZJ5. CHO PERK-DD fusion, SEAP luminescence translation reporter. inhibition, % at 5.6 µM. AID 1416, 2008. hit rate 0.17% among 220,000;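 active = inhibition above the mean inhibition of all tested compounds plus 3 SD, set separately per screening campaign, cut at about 2.9% in these data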;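 also: PERK kinase domain activated by AP20187 dimerizer at 100 nM; 0% = DMSO with dimerizer and 100% = rapamycin at 8.4 µM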
INS promoter inh = inhibitors of insulin promoter-driven GFP, primary screen, imaging, TRM-6 cells (human fetal islet line), eGFP reporter, cell count; inhibition, % at 2 µM; hit rate 0.9% among 130,000; reporter expression induced with tamoxifen;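 active = inhibition above the mean plus 3 SD, with well images judged a real hit on visual review, cut at about 60% in these data, passing the limit was not always enough; inconclusive = inhibition over the cutoff but images rejected on review; inactive = inhibition not above the cutoff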
eIF4E 4G PPI = eIF4E–eIF4G protein interaction inhibitors, primary screen, biochemical, uHTS, TR-FRET, eIF4GI fragment. Eukaryotic translation initiation factor 4E (Mus musculus) + Eukaryotic translation …. hit rate 0.37% among 220,000. inhibition, % at 21.7 µM. TR-FRET eIF4E-eIF4GI(517-606) binding, 2 h;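 active = inhibition above about 30%, limit read from the data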;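 also: 0% = full FRET control wells and 100% = background wells lacking eIF4GI fragment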
Target sequence (P63073 whole entry, looked up, the tested form may be a part): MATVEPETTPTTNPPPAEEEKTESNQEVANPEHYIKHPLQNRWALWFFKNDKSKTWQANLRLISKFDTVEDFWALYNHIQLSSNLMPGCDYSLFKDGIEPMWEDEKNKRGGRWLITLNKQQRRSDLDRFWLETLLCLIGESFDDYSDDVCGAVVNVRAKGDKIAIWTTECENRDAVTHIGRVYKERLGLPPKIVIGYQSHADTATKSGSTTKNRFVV
Target sequence (Q04637 whole entry, looked up, the tested form may be a part): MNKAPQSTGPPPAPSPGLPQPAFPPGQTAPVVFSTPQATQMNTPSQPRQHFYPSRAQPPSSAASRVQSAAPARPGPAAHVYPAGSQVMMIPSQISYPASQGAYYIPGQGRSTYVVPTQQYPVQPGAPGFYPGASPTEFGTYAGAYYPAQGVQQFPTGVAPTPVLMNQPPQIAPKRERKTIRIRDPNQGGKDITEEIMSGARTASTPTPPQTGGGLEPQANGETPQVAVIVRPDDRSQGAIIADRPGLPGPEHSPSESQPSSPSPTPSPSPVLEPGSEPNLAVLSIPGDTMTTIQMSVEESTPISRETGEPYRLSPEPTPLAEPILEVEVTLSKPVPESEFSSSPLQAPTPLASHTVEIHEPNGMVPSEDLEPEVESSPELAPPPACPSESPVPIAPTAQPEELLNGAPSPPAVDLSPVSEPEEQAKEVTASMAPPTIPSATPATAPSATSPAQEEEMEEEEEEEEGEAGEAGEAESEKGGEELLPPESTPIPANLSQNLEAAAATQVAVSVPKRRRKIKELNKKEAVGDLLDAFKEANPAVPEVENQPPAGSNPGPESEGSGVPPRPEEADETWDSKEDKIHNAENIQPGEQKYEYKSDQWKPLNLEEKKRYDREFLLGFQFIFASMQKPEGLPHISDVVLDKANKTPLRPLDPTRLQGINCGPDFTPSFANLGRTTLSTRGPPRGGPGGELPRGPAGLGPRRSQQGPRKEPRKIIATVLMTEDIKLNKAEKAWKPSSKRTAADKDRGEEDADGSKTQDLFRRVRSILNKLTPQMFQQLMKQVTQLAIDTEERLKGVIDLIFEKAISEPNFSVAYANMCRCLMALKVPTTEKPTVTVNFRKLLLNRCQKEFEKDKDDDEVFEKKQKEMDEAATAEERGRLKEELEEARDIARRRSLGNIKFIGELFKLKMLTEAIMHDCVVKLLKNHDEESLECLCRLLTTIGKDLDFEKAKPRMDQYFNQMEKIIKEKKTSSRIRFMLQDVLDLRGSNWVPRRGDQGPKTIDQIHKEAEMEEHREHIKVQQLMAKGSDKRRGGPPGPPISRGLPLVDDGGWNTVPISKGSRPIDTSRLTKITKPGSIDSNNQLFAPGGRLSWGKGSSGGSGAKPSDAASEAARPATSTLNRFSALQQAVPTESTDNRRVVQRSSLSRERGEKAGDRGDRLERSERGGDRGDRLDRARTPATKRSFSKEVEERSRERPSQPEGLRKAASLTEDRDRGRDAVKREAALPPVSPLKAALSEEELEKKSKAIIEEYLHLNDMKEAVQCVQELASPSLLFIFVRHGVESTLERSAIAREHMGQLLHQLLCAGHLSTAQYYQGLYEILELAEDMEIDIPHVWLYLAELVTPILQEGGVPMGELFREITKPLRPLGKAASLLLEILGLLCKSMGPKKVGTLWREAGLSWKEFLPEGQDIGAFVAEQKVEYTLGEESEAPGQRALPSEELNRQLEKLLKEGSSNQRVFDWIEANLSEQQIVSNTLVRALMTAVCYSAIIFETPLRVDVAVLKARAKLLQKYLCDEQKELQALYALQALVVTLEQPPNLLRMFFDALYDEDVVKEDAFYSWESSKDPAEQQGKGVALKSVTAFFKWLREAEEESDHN
Autophagy HCS = autophagy modulators in MEF cells, primary screen, imaging, high-content, MEF GFP-LC3. hit rate 0.98% among 190,000. calls only at 10 µM (by protocol). MEF GFP-LC3 puncta imaging; test concentration mostly 10 µM;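 active = percentage of spot-positive cells more than 3 SD above its plate mean, without a fluorescence outlier flag or 80% toxicity; inconclusive = no clear call, values can overlap the other calls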;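 also: spot-positive cell cutoff set from DMSO-treated cells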
Ins promoter up = insulin promoter activators in MIN6 cells, imaging, high-content screening, mouse beta cells | hit rate 0.3% among 190,000 | MIN6 insulin promoter-GFP reporter; stronger effect = higher value | z-score at 5 µM;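 active = z-score above 3 at 5 µM with at least 500 cells counted in the well; inconclusive = wells under 500 cells, flagged as cytotoxic or low count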
Starred values were filed as active, the others as inactive; i = inactive; ? = inconclusive; nt = no result given; + = active, no number; [ ] = remark or other dose.

SMILES | PERK inh | INS promoter inh | eIF4E 4G PPI | Autophagy HCS | Ins promoter up
N#Cc1c(C(F)(F)F)cc(-c2ccc(Cl)c(Cl)c2)nc1SCCN1CCOCC1 | 1 | nt | 4 | i | -0.4
COc1ccc2c(c1)CC/C(=C/c1cc(OC)c(OC)c(OC)c1)C2=O | 1 | -29 | 1 | i | 2.1
Cc1ccc(S(=O)(=O)N2CCN(C(C)C(=O)Nc3ccccc3-c3ccccc3)CC2)cc1 (centres undefined) | 0 | -22 | 32*[fluorescence artefact?] | i | -0.37
CC1CCc2cc(F)ccc2N1C(=O)c1ccc2c(c1)OCO2 (centres undefined) | 1 | -39 | 2 | + | -4.9
CCC(=O)Nc1ccc(C(=O)CSc2nc3ccc(C)cc3[nH]2)cc1 | 0 | 22 | 0 | i | -0.19
COCCNC(=O)/C(C#N)=c1\s/c(=C\c2ccccc2OC(F)F)c(=O)n1Cc1ccccc1 | 0 | nt | -3 | + | 0.49
O=C(c1nc2ccccn2c1CNCCCn1cccn1)N1CCCC1 | 1 | nt | -4 | i | 0.13
O=C(CN(C(=O)CNC(=O)c1ccco1)c1ccc2c(c1)OCCO2)NC1CCCC1 | 1 | nt | 2 | i | nt
CCCCSc1nc(C)[nH]c1[N+](=O)[O-] | 0 | 75* | -11 | i | nt
COC(=O)/C=C/C(=O)N1CCN(c2ccccc2)CC1 | 0 | 33 | 19 | i | 0.11
C[C@H]1O[C@@H](O[C@H]2[C@@H](O)C[C@H](O[C@H]3[C@@H](O)C[C@H](O[C@H]4CC[C@@]5(C)[C@H](CC[C@@H]6[C@@H]5C[C@@H](O)[C@]5(C)[C@@H](C7=CC(=O)OC7)CC[C@]65O)C4)O[C@@H]3C)O[C@@H]2C)C[C@H](O)[C@@H]1O | 1 | 100* | 4 | i | nt
Nc1nc(-c2ccccn2)nc(N)c1Cc1ccc(Cl)cc1Cl | -1 | -43 | 0 | + | 0.29
Cc1ccc(S(=O)(=O)N[C@@H](Cc2ccccc2)C(=O)CCl)cc1 | 1 | 14 | -1 | i | nt
COc1ccc(-c2[nH]ncc2C=O)cc1 | 1 | 60* | 0 | i | -0.23
O=S(=O)(NCc1ccccc1Cl)c1cccs1 | 1 | 44 | -1 | i | nt
O=C(OCCN1C(=O)c2cccc3c(N4CCOCC4)ccc(c23)C1=O)c1ccccc1Cl | 0 | 14 | 23 | + | 0.31
CCC(NC(=O)COc1ccc([N+](=O)[O-])cc1)c1ccccc1 (centres undefined) | 1 | 67* | 8 | i | -0.24
c1ccc2nc3c(nc2c1)c1ccccc1n3CCN1CCOCC1 | -2 | 61 | 8 | i | -0.16
Cn1c(=O)c2c(SCc3cccc(C(F)(F)F)c3)nc(-c3ccco3)nc2n(C)c1=O | 1 | nt | 4 | i | -1.1
O=C(NCCc1ccccc1)NC1CCCCC1 | 2 | 80* | 3 | i | -0.63
CCCn1c(SCC(=O)N2CCN(c3ccccc3)CC2)nc2ccccc2c1=O | -1 | 18 | -2 | i | -0.68
Nc1c(C(=O)O)sc2nc(-c3ccccc3)cc(-c3ccccc3)c12 | 1 | nt | 1 | nt | 4.6*
CCN(CC)c1ccc(/C=C(/C#N)c2nc3ccccc3[nH]2)c(OC(C)C)c1 | -1 | -59 | -3 | + | nt
Cc1c(O)nc2sc3ccccc3n2c1=O | 4.4* | nt | -4 | nt | 0.61
Cc1sc(NC(=O)C2C3C=CC(C3)C2C(=O)O)c(C(N)=O)c1-c1ccc(C(C)C)cc1 (centres undefined) | 1 | 23 | 18 | i | 0.05
CCOc1ccc(OCCSc2nc3ccccc3[nH]2)cc1 | 0 | 71 | 1 | i | -0.37
O=C(NCCSc1ccccc1)c1cncc(Br)c1 | 0 | 75* | 1 | i | -0.6
COc1ccc(N=Nc2n(C)c3ccccc3[n+]2C)cc1 | 3.4* | nt | 3 | nt | -1.1
O=C(NCCC1=CCCCC1)C1CC(=O)N(C2CCCCCC2)C1 (centres undefined) | 0 | -38 | 1 | i | -0.08
Cc1cnc(NC(=O)Cc2cccs2)s1 | 1 | ? | 2 | i | 0.9
